The whole screen tested about 310,000 compounds, of which about 3,900 (1.3%) were called active.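 How the source made its calls: active means calcium-response B-score plate-corrected more than 3 library SD below zero, starting fluorescence within 5 deviations, no agonist response on first addition; inactive means the rest.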 Shown is part of a subset that was picked to be rich in actives.

In the experiment the target is Mas-related G-protein coupled receptor member X1 (Homo sapiens) (UniProt Q96LB2). Put plainly: blockade of BAM8-22-evoked MrgX1 calcium response – HEK293 cells, Fluo-4 calcium flux, primary screen (AID 588676).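 On B-score: peak minus trough fluorescence over baseline after final BAM8-22 challenge near maximal dose.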 The note with it: Fluo-4, BAM8-22 antagonism, at 10 µM; stronger effect = lower value. A general note: A change in cytosolic calcium serves as a functional read-out for many receptors and channels.
Mas-related G-protein coupled receptor member X1 (Homo sapiens), sequence (Q96LB2 whole entry, looked up): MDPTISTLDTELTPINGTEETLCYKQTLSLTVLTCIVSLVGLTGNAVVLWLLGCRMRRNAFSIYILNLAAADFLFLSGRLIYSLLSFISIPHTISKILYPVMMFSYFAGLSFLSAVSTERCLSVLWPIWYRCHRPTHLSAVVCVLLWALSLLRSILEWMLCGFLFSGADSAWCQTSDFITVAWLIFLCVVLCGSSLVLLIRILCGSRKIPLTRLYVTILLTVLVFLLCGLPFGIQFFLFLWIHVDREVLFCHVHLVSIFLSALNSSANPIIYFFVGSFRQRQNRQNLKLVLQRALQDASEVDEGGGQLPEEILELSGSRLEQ
Turning to `O=c1cc(CO)oc(C(Nc2cccc(C(F)(F)F)c2)c2ccccn2)c1O` (stereo not drawn), the B-score result was “inactive”. For the molecule `O=c1cc(CSc2ccccn2)nc(N2CCN(c3ccccc3)CC2)[nH]1`, the B-score was -4.82 (active).

In the case of `CCc1ccc2nc3sc(C(=O)Nc4nnc(CC)s4)c(N)c3cc2c1`, the B-score is -7.06 (active). With `Cn1sc(=O)c2cc(S(=O)(=O)NC3CC3)ccc21`, the B-score entry is “inactive”. As for `COC(=O)[C@@H]1C[C@@]2(O)[C@@H](O)[C@@H](O)[C@@H](O)C[C@H]2N1Cc1ccc(C)s1`, the entry is “inactive”; as for `COc1ccc(Cl)cc1NC(=O)CNc1ccccc1F`, “inactive”.

With `CCOc1cc(S(=O)(=O)NCc2ccc3c(c2)OCO3)ccc1F`, the B-score entry is “inactive”. As for `CC(=O)Nc1cccc(Oc2cc(C#N)c(C#N)cc2N2CCOCC2)c1`, the entry is “inactive”; as for `O=C(N/N=C/c1ccc([N+](=O)[O-])o1)c1cccc(S(=O)(=O)N2CCOCC2)c1`, “inactive”.

For the molecule `N#CC1=C(N)C(C#N)(C#N)[C@H](c2ccsc2)[C@H]2COCC=C12`, the B-score entry was “inactive”.

As for `O=C(CN1CCCC1)N1CCN(c2ccccc2)CC1`, the B-score entry was “inactive”. For `CC(=O)c1cccc(NC(=S)N2CCCC2)c1`, the B-score result is “inactive”. As for `Cc1c(-c2ccccc2)cn2c1-c1ccc(C)n1CC2`, the entry is “inactive”; as for `Cc1ccc(CS(=O)(=O)c2ncc(Cl)c(C(=O)Nc3nnc(C)s3)n2)cc1`, -6.02 (active); as for `CCCc1nnc(NC(=O)c2cc(OC)cc(OC)c2)s1`, “inactive”. Under `CCOc1cc(-c2conc2N)cc(OCC)c1OCC` stands -6.9 (active); under `CCOc1ccc(Nc2nc(Cc3nnc(SCC(=O)c4ccc(C)cc4)o3)cs2)cc1`, “inactive”. As for `Cc1ccccc1OCCC(=O)OCC(=O)NC(C)c1ccccc1` (stereo not drawn), the entry is “inactive”; as for `COc1ccc(NC(=O)CN(Cc2ccccc2)S(C)(=O)=O)cc1OC`, “inactive”; as for `COc1cc(C(C)=O)ccc1OC(=O)CN1C(=O)c2ccccc2C1=O`, “inactive”. For the molecule `COc1cccc(CCNC(=O)COc2cccc3c2OC(C)(C)C3)c1`, the B-score was -5.36 (active). Under `CCc1nnc(NC(=O)c2sc3nc(C)cc(COC)c3c2N)s1` stands “inactive”; under `Cn1nccc1C(=O)NC1CCCc2c1cnn2-c1ccccc1F` (stereo not drawn), “inactive”; under `CCOC(=O)N1CCN(C(=O)c2cn(C)c3ccc(S(=O)(=O)N4CCCC4)cc3c2=O)CC1`, -6.83 (active). As for `Cc1nc(N=C(N)N)nc2c(C)cccc12`, the entry is “inactive”; as for `CCN(C(=O)CSc1nnnn1-c1ccccc1OC)C1CCS(=O)(=O)C1` (stereo not drawn), “inactive”; as for `O=C(CSc1nc2ccc([N+](=O)[O-])cc2[nH]1)c1ccc(Cl)cc1`, “inactive”. For the molecule `CCOc1ccccc1C1CC(c2ccccc2)Nc2nc(N)nn21` (stereo not drawn), the B-score result is “inactive”. As for `COc1ccccc1OCc1nnc(SCC(N)=O)n1-c1ccccc1`, the entry is “inactive”. Turning to `Cc1cc(Br)ccc1NC(=O)c1sc2ncn(CC(=O)N3CCN(c4ccccn4)CC3)c(=O)c2c1C`, the B-score entry was “inactive”. Under `CCN(CC)C(=O)CSc1nnc(CNc2ccc(F)cc2)n1Cc1ccco1` stands “inactive”; under `Cc1cccc(NC(=O)COc2ccccc2C)n1`, -4.62 (active); under `CC1CCN(S(=O)(=O)c2nnc(NC(=O)COc3ccccc3F)s2)CC1`, -4.6 (active). Regarding `CCCCN(CC)CCNC(=O)c1[nH]c(C)c(C(C)=O)c1C`, the B-score entry is “inactive”. As for `CSc1nnc(NC(=O)c2nc(S(=O)(=O)Cc3ccc(C)cc3)ncc2Cl)s1`, the entry is “inactive”; as for `COc1ccc(NC(=S)Nc2ccc(S(N)(=O)=O)cc2)c(C)c1`, “inactive”; as for `O=C(c1ccccc1)N1CCN(c2ccc([N+](=O)[O-])c(NCc3ccco3)c2)CC1`, “inactive”. Under `O=C(COC(=O)Cc1c[nH]c2ccccc12)NCCc1ccccc1` stands “inactive”; under `CCN(CC)c1ccc(NC(=O)c2ccc(=O)[nH]c2)cc1S(=O)(=O)Nc1ccc(OC)cc1`, -4.78 (active). Under `O=[N+]([O-])c1ccc2c(c1)C(N1CCOCC1)/C(=C/C1(O)CCCCC1)O2` (stereo not drawn) stands “inactive”.

As to `Cc1cnc(CN(C)C(=O)CC2C(=O)NCCN2Cc2cccc(F)c2F)[nH]1` (stereo not drawn), the B-score result was “inactive”. Under `COc1ccc(/C(O)=C2\C(=O)C(=O)N(Cc3ccco3)C2c2ccc(OC)cc2OC)cc1` (stereo not drawn) stands “inactive”; under `CCN1CCN(CCNC(=O)c2ccc3c(c2)NC(=O)/C(=C\c2ccc(OC)c(OC)c2)S3)CC1`, “inactive”.

As for `CC(C)(C)n1c(=O)[nH]c2c(c1=O)CCC2`, the B-score is -7.85 (active). With `COc1ccc(CN2CCN(C(=O)CCC(=O)Nc3nnc(C(C)C)s3)CC2)cc1F`, the B-score entry is “inactive”.

With `NC(N)=NCCCc1cn(CC(=O)N2CCNCC2)nn1`, the B-score entry is “inactive”.

On to `COc1ccc(N2C(=O)C(CC(=O)Nc3ccccc3)N(Cc3ccc(OC)c(OC)c3)C2=O)cc1` (stereo not drawn), for which the B-score entry is “inactive”.

Regarding `O=c1c2cc(Br)ccc2nc(-c2cccc(Cl)c2)n1O`, the B-score entry was “inactive”.

Turning to `O=C(Nc1ncccc1O)c1ccc(S(=O)(=O)N2CCCC2)cc1`, the B-score result was “inactive”. With `CCOC(=O)C1=C(O)CSC1=Nc1cccc(Cl)c1`, the B-score was -5.49 (active).

Turning to `CC(C)OCCCNc1ncnc2c1[nH]c1ccc(F)cc12`, the B-score is -12 (active). Under `Cc1ccc(Nc2cc(=O)n(C3CCCCC3)c(=O)[nH]2)cc1C` stands “inactive”. Under `CCCOC(=O)c1c(NC(=O)c2cnn3c2NC(c2ccccc2)CC3C(F)(F)F)sc2c1CCCC2` (stereo not drawn) stands “inactive”; under `COC(=O)c1ccc2ccccc2c1OC1OC(CO)C(O)C(O)C1NC(C)=O` (stereo not drawn), “inactive”. As for `Cc1ccc(NC(=O)Nc2cccnc2)cc1`, the entry is “inactive”. Regarding `COc1ccc(C)cc1NC(=O)CN(C)S(=O)(=O)c1ccc2c(c1)n(C)c(=O)c(=O)n2C`, the B-score entry is “inactive”.

Regarding `O=C(Cc1ccc(Br)cc1)N1CCN(c2ccccn2)CC1`, the B-score entry is “inactive”. Under `COc1ccc(S(=O)(=O)N2CCN(C(=O)NC3CCCCC3)CC2)cc1` stands -4.64 (active); under `CCC(=O)NCc1cc(-c2nn(C)c(=O)c3ccccc23)ccc1OC`, “inactive”; under `Cc1ccc(S(=O)(=O)Nc2nc3ccccc3s2)cc1[N+](=O)[O-]`, “inactive”. `CC(C)N(Cc1ccccc1)C(=O)COC(=O)c1ccccc1SCC(=O)N1CCCC1`: the B-score entry is “inactive”. Consider `CCOC(=O)c1c(NC(=O)CCl)sc(C(=O)N(CC)CC)c1C`, for which the B-score result is “inactive”. Under `CCSc1nsc(NC(=O)Nc2cccc(C(C)=O)c2)n1` stands -6.91 (active). For `Cc1ccc(S(=O)(=O)n2nc(OC(=O)C(C)(C)C)cc2N)cc1`, the B-score was -8.79 (active). Under `O=c1c2c(nc3cc(-c4cccc(Cl)c4)[nH]n13)CCCC2` stands “inactive”; under `Cc1ccc(C(=O)NC2CCN(C(=O)Nc3ccccc3Cl)CC2)cc1`, “inactive”. As for `O=C(NCc1ccccn1)c1ccc2nc(-c3ccco3)c(-c3ccco3)nc2c1`, the entry is “inactive”; as for `Cc1no[n+]([O-])c1COc1ccccc1/C=C1\NC(=S)NC1=O`, “inactive”. Under `O=C(COC(=O)c1ncc(Cl)c(Cl)c1Cl)NNC(=O)c1ccccc1` stands -4.63 (active); under `NC1=NC(=O)C2(COC(c3ccccc3Cl)OC2)S1` (stereo not drawn), “inactive”. `O=C(O)c1ccc2c(c1)C(=O)N(NC(=O)c1ccc(O)cc1)C2=O`: the B-score entry is “inactive”. As for `Cc1ccc(C(=O)N/C(=C\c2ccco2)C(=O)NC2CCS(=O)(=O)C2)cc1` (stereo not drawn), the entry is “inactive”; as for `CCCCOC(=O)CNc1nnc(SCC(=O)OCC)[nH]c1=O`, -10.5 (active); as for `CC(=O)N(C)c1ccc(NC(=O)Nc2cccc3ccccc23)cc1`, “inactive”.

For the molecule `O=[N+]([O-])c1ccc(F)cc1Oc1nc(-c2cccnc2)nc2ccccc12`, the B-score entry is “inactive”. Under `Cc1c(NC(=O)CCC2CCCCC2)cc(C(=O)N2CCOCC2)cc1[N+](=O)[O-]` stands “inactive”; under `CCN1C(=O)[C@@H]2[C@@H](c3ccc(-c4ccc(OC)cc4)c(OC)c3)N3CCC[C@@]3(C(=O)OC)[C@@H]2C1=O`, “inactive”; under `CCc1cc(=O)oc2cc(C)cc(OCC(=O)N3CCC[C@@H]3C(=O)O)c12`, -7.63 (active). As for `CCCCC1(C(=O)OCC)NC(c2ccc(O)cc2)C2C(=O)N(c3ccccc3)C(=O)C21` (stereo not drawn), the entry is “inactive”.

With `Cc1cc(C)c(S(=O)(=O)NCC2CCC(C(=O)NCc3ccc4c(c3)OCO4)CC2)c(C)c1` (stereo not drawn), the B-score result was “inactive”. As to `CCN1CCN(C2CCCCC2NS(=O)(=O)c2ccc(Cl)cc2)CC1` (stereo not drawn), the B-score result is “inactive”.

Turning to `[O-][n+]1onc2c1CCc1[nH]c(-c3ccccc3)nc1-2`, the B-score result is “inactive”. As for `CCN(C(=O)CSc1nnc2ccccn12)C1CCS(=O)(=O)C1` (stereo not drawn), the figure is -5.04 (active). Under `CCOc1ccc(NC(=O)c2ccc(NC(=O)COC(=O)c3ccc(NC(=O)CC#N)cc3)cc2)cc1` stands “inactive”; under `Cc1ccc(S(=O)(=O)Nc2nc3ccccc3nc2N2CCc3ccccc3C2)cc1`, “inactive”. As for `COc1cc(CC(=O)Nc2nc(-c3ccc(F)c(F)c3)cs2)cc(OC)c1OC`, the entry is “inactive”; as for `O=C(Nc1cc(S(=O)(=O)N2CCOCC2)ccc1Cl)c1cc(=O)c2ccccc2o1`, “inactive”; as for `Cc1cccc2c1-c1sc(C(=O)NCCCN3CCc4ccccc4C3)cc1CO2`, “inactive”. Turning to `Cc1nn(-c2ccccc2)c(=O)c2noc(C)c12`, the B-score result was “inactive”. Regarding `CC1(C)CC(N2CCN(C(c3ccccc3)c3ccccc3)CC2)=CC(=[N+]2CCCCC2)C1`, the B-score was -4.89 (active). Under `CC(C)NC(=O)NNc1c(Cl)cncc1Cl` stands “inactive”. Under `O=C(CSc1ncccn1)NC(=O)NCc1ccccc1` stands -6.78 (active); under `Cc1ccc(C)c(S(=O)(=O)N2CCCOC2CNC(=O)C(=O)NC2CCCCC2)c1` (stereo not drawn), “inactive”; under `C#CCOCCOCCOCCNc1nc(N2CCN(C(=O)CCCCCCCCCCNC(=O)[C@H]([C@@H](C)CC)n3cc(CCCCN=C(N)N)nn3)CC2)nc(N2CCN(C(=O)CCCCCCCCCCNC(=O)[C@H](CO)n3cc(CCCSC)nn3)CC2)n1`, “inactive”.

Take `CC1(C(=O)NNC(=S)NCC2CCCO2)CC1(Cl)Cl` (stereo not drawn): the B-score was -5.39 (active). Under `Cc1c(S(=O)(=O)NC(C)c2ccccc2)c(=O)n(C)c(=O)n1C` (stereo not drawn) stands “inactive”. Under `CCCCn1c(=S)[nH]c2ccccc2c1=O` stands “inactive”.

`O=C(Nc1cccnc1Cl)c1cc(-c2ccccc2O)on1`: the B-score result was “inactive”. Consider `CC(=O)c1c(C)[nH]c(C(=O)NCCCN2CCCC2)c1C`, for which the B-score result was “inactive”. Under `CC1Cc2ccccc2N1C(=O)CSc1nnc(-c2ccc(S(=O)(=O)N3CCCC3)cc2)n1C` (stereo not drawn) stands “inactive”; under `O=C(CSCc1ccc(Cl)cc1)N1CCN(Cc2ccc3c(c2)OCO3)CC1`, “inactive”; under `C[C@@H](NC(=O)[C@@H]1Cc2ccccc2CN1)C(=O)NC1CCCC1`, “inactive”. With `Cc1ccc(N=C2NC(=O)/C(=C/C=C/c3ccco3)S2)cc1C`, the B-score result was “inactive”.

On to `Fc1cccc(Cc2noc(CN3CCN(c4cnccn4)CC3)n2)c1`, for which the B-score result is “inactive”.

`CCOC(=O)c1c(N=CN(C)C)c(C#N)c2n1CCCC2`: the B-score entry is “inactive”. With `CC(=O)c1c(C)[nH]c(=S)c(C#N)c1-c1ccc(F)cc1`, the B-score result was “inactive”. Turning to `CCOC(=O)c1c(S(=O)(=O)Nc2cccc(Cl)c2)c(C)n(C)c1C`, the B-score entry is “inactive”. Under `O=C(c1ccc(Cl)cc1)N1N=C(c2ccccn2)CC1(O)C(F)(F)F` (stereo not drawn) stands “inactive”.

Source of the values: PubChem BioAssay AID588676 (Johns Hopkins Ion Channel Center, 2011).
